CYP2C19 activ – human CYP2C19 activators, primary screen, biochemical, luminescence. Cytochrome P450 2C19 (Homo sapiens), P33261. recombinant CYP2C19, luciferin-H EGE luminescence; active compounds read high; 0 = fully inhibited enzyme, 1 = untreated enzyme. activation factor at 5 µM. 96,000 tested, under 10 active. AID 1025, 2008;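 active = activation factor of at least 2 at 5 µM in the primary screen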;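 also: 0 = wells with 2.5 mM tranylcypromine and 1 = vehicle-only wells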
PLAP act – PLAP enzyme activators, biochemical, luminescence, HTS; 96,000 compounds, 1.2% hits; purified PLAP enzyme, luminescent substrate read-out; active compounds read high; activation fold at 20 µM; Alkaline phosphatase, placental type (Homo sapiens), P05187; AID 696, 2007; in the data active = activation fold above about 2
CYP2C19 inh – blockers of cytochrome P450 2C19 activity – biochemical, luminescence, ADME assay, primary screen | CYP2C19 Supersomes, luciferin-H EGE luminescence, 30 min | inhibition, % at 5 µM | 96,000 compounds, 21% hits | AID 778, 2007;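 active = CYP2C19 inhibition above a set limit at 5 µM in the primary screen, cut at about 50% in these data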;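 also: plate controls were negative control wells for no effect and 2.5 mM tranylcypromine positive control for full effect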
CYP2C9 inh – blockers of cytochrome P450 2C9 activity – biochemical, luminescence, ADME assay, primary screen; P11712; CYP2C9 Supersomes, luciferin-H conversion; inhibition, % at 5 µM; 96,000 compounds, 20% hits;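 active = blocking of liver enzyme CYP2C9 beyond about 50% at 5 µM, limit read from the data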
Target sequence (P11712 whole entry, looked up): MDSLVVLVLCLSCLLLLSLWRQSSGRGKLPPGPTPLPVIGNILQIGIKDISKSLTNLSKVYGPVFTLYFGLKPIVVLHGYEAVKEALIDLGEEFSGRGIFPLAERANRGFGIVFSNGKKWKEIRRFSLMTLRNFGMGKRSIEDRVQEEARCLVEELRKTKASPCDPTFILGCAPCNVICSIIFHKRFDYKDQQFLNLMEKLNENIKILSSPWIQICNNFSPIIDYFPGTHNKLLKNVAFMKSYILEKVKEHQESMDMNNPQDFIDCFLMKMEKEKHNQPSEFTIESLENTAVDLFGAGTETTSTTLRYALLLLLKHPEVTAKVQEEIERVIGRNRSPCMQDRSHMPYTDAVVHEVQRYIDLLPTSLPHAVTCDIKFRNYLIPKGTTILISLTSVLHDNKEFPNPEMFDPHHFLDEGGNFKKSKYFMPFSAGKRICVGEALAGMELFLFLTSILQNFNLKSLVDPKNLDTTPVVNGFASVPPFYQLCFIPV
CYP2C9 activ – human CYP2C9 activators, primary screen, biochemical, luminescence | recombinant CYP2C9, luciferin-H conversion; active compounds read high; factor 1 = untreated enzyme, 0 = blocked | activation factor at 5 µM | 96,000 compounds, 1.4% hits | Cytochrome P450 2C9 (Homo sapiens), P11712;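 active = activation factor of 2 or more for CYP2C9 at a 5 µM dose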;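 also: 0 = sulfaphenazole-blocked wells and 1 = vehicle-only wells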
* marks the source's active call; other numbers are inactive results; . = not tested or not shown. In the library only some 31% were active in any assay of this set; here they are far more common.

SMILES	CYP2C19 activ	PLAP act	CYP2C19 inh	CYP2C9 inh	CYP2C9 activ
COc1ccccc1S(=O)(=O)Cc1ccc(C(=O)NCc2ccc3c(c2)OCO3)o1	0.4	0.9	61*	75*	0.3
COC(=O)Nc1sc(C)nc1-c1ccccc1	1	.	0	-7	1.1
COc1ccc(C2CC(c3ccc(F)cc3)Nc3nc(N)nn32)cc1 (configuration not stated)	0.9	1.1	12	-7	1.1
CCOC(=O)c1c(-c2cccs2)csc1NC(=O)c1ccncc1	0.6	0.9	36	30	0.7
Cc1ccc(C2CC(c3cccs3)n3nc(N)nc3N2)cc1 (configuration not stated)	0.5	1.1	51*	21	0.8
COc1cccc(C2CC(=O)Nc3cc4c(cc32)OCCO4)c1OC(C)C (configuration not stated)	0.5	1.2	49	63*	0.4
Cc1ccc(N(C(=O)c2csnn2)C(C(=O)NC(C)(C)C)c2ccncc2)cc1 (configuration not stated)	0.8	1	22	9	0.9
CN(CC(=O)Nc1ccccc1Br)Cc1nc2ccccc2c(=O)[nH]1	0.2	2.4*	83*	81*	0.2
CC(C)NS(=O)(=O)c1ccc(OCC(=O)NCc2ccc3c(c2)OCO3)c(Cl)c1	0	1.5	97*	94*	0.1
COc1cccc(NC(=O)CSc2ncnc3c2oc2ccccc23)c1	0.9	0.8	6	7	0.9
COc1ccc2c(CC(=O)OCC(=O)c3ccc(F)cc3)coc2c1	0.9	0.9	6	-3	1
CC(=O)Oc1ccc(-c2cccc(C(=O)Oc3ccccc3)c2)cc1	1.1	1.2	-8	-13	1.1
CCC(=O)N1CCc2cc(S(=O)(=O)CCC(=O)Nc3cccc(F)c3)ccc21	0.9	0.9	7	9	0.9
Cc1c(C)n(C(=O)CN2CCC(C)CC2)c2ccccc12	0.4	1	57*	-7	1.1
Cc1ccc(NC(=O)CCn2cccc2)cc1C	0.1	0.9	85*	9	0.9
Cc1ccc(C)c(N2CCN(C(=O)CCS(=O)(=O)c3cccc4nonc34)CC2)c1	0.4	1.3	62*	73*	0.3
CCOC(=O)c1ccc(N2C(=O)CC(N(Cc3ccc4c(c3)OCO4)C(=O)Nc3ccccc3)C2=O)cc1 (configuration not stated)	0.2	2*	81*	89*	0.1
CCCN1Cc2cccc(C(=O)NC(C)c3cccs3)c2C1=O (configuration not stated)	0.8	1.2	23	30	0.7
O=C(OCc1nc2ccccc2s1)C1CCN(C2=NS(=O)(=O)c3ccccc32)CC1	0.8	1.8	19	21	0.8
CCn1c(CNc2ccc(C)cc2)nnc1SCC(=O)NCc1ccccc1	0.2	1.6	78*	37	0.6
Cc1ccc(Cl)c2c1NC(=O)C2(O)CC(=O)c1ccc(F)cc1 (configuration not stated)	0.7	0.9	34	2	1
Cc1ccnc(NC(=O)c2cccc(NC(=O)COc3ccccc3)c2)c1	0.8	1	22	30	0.7
O=C(Nc1ccc(Cl)cc1)OCCn1nnnc1C(c1ccccc1Cl)N1CCOCC1 (configuration not stated)	0.5	1.5	46	54*	0.5
O=C(c1cccc(F)c1)N1CCN(CC2CC3C=CC2C3)CC1 (configuration not stated)	0.1	1.5	90*	32	0.7
Cc1cc(C(=O)COC(=O)C2=COCCO2)c(C)n1-c1ccc2c(c1)OCO2	0.1	1	92*	85*	0.1
SMILES	CYP2C19 activ	PLAP act	CYP2C19 inh	CYP2C9 inh	CYP2C9 activ
CC(C)(C)C(=O)CSc1nnc(-c2cccs2)n1CC1CCCO1 (configuration not stated)	0.4	1	56*	0	1
Oc1ccc2oc3c(c2c1/C=N/n1cnnc1)CCCC3	0.5	0.9	48	63*	0.4
CCn1c(CNC(=O)C(C)(C)C)nc2ccccc21	0.8	1.1	17	-4	1
Cc1ccc2nc(-c3ccc(S(=O)(=O)N4CCOCC4)cc3)cn2c1	1	0.9	3	-3	1
Cc1ccc(C(=O)N/C(=C\c2sccc2C)C(=O)NCc2ccco2)cc1	0.8	1.1	18	34	0.7
O=S(=O)(CCN(CCS(=O)(=O)C(F)(F)F)CC1CCCO1)C(F)(F)F (configuration not stated)	1	1	3	-9	1.1
N#Cc1ccc(-c2cccnc2)nc1SCc1ccc(Cl)cc1Cl	0.8	0.9	18	56*	0.4
COc1ccc(NC(=O)c2ccc(COc3ccccc3OC)o2)cc1OC	0.7	1	26	20	0.8
CCc1nc(SCC(=O)NCCc2ccc(OC)c(OC)c2)c2c(=O)n(C)c(=O)n(C)c2n1	1	1.1	-3	-3	1
COC(=O)c1cc(OC)c(OC)cc1NC(=S)N1CCCCC1	0.5	1.1	50*	7	0.9
CCn1nc(C(=O)OCC(=O)NCCN2C(=O)CSC2=O)c2ccccc2c1=O	1.1	1	-8	-9	1.1
COc1ccc(CNC(=O)CN(c2cccc(OC)c2)S(C)(=O)=O)cc1	0.1	1	87*	17	0.8
COc1ccc(NC(=O)CN2CCN(CC(=O)Nc3ccccc3F)CC2)c(OC)c1	0	1.3	98*	71*	0.3
O=C(c1ccco1)N1CCN(Cc2nc3ccccc3c(=O)n2-c2ccc(F)cc2)CC1	0.6	1.4	36	70*	0.3
CCN(C(C)=O)c1cccc2ccccc12	1	0.9	5	6	0.9
Cn1c(N)c(C(=O)CSc2ccc3c(c2)OCCO3)c(=O)n(C)c1=O	0.6	1	42	17	0.8
O=C(Nc1nc(-c2ccco2)c(-c2ccco2)s1)C1CC(=O)N(c2ccc3c(c2)OCCO3)C1 (configuration not stated)	0.3	1.5	71*	94*	0.1
COc1cccc(N(CC(=O)O)S(=O)(=O)c2ccccc2)c1	1.2	1.1	-21	-10	1.1
COC(=O)c1ccc(-n2nnnc2SCC(=O)Nc2ccccc2C(=O)OC)cc1	1.1	1.3	-12	-6	1.1
O=C1CSc2ccc(C(=O)NCCC3=CCCCC3)cc2N1	1	0.8	-2	-5	1.1
CCc1nnc(NS(=O)(=O)c2ccc(NS(=O)(=O)c3ccc(NC(C)=O)cc3)cc2)s1	1.1	0.9	-5	77*	0.2
Cc1oc2c(C)c3oc(=O)c4c(c3cc2c1C)CCC4	0.2	0.9	80*	28	0.7

High-throughput results: PubChem, Sanford-Burnham Center for Chemical Genomics
